# According to PubChem BioAssay (NCI):
# Compounds without any hit were thinned out: in the full panel of roughly 83,000, 20% have a hit.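 Note: values are percent growth. 100 is the growth of untreated cells, values between 100 and 0 indicate rising inhibition; between -100 and 0 indicates cell death.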 Activity calls are given as the source filed them.
# Tested on: HT29 colon
# Assay: NCI-60 one-dose screen, 48 h (100 = growth as untreated, 0 = no growth, -100 = all killed)
# Conditions: 10 µM unless noted
# Experimental: Growth inhibition of the HT29 human tumor cell line is measured as a screen for anti-cancer activity. Cells are grown in 96 well plates and exposed to the test compound for 48 hours. Compounds are tested at a single concentration, which is 10^-5 M for most compounds. The reported endpoint is percent growth (GI% or GIPRCNT), where numbers from 0 - 100% represent growth inhibition, and numbers from -100% - 0 represent cell death. For example, a value of 40 represents 60% growth inhibition. A value of 0 means no net growth occurred over the course of the experiment. A value of -40 indicates 40% of cells at the beginning of the experiment died by the end of the experiment. A value of -100 means all cells are dead at the end of the experiment.
# NCI-60 Human Tumor Cell Lines Screen was performed using the standard one-dose NCI protocol, which is described in more detail at https://dtp.cancer.gov/discovery_development/nci-60/default.htm.
# Compounds with GIPRCNT values below 10 were considered active. Activity score was based on GIPRCNT using the following formula: […]
# Score is 0 for GIPRCNT values of 100 or above, 50 for GIPRCNT values of 0, and 100 for GIPRCNT values of -100.
row,Compound,growth
1,CCN(CC)c1ccc(C(=O)c2ccc(N(CC)CC)cc2)cc1,4.92% (active)
2,O=c1c2cc(F)ccc2sc2c(Nc3cccnc3)nc3ccccc3c12,110% (inactive)
3,CC(=O)c1nc(Nc2ccc(C)cc2)sc1C,105% (inactive)
4,C=C1C(=O)O[C@H]2[C@H]1CC/C(COC(=O)C(=O)c1c[nH]c3ccc(OC)cc13)=C\CC[C@@]1(C)O[C@@H]21,-69.7% (active)
5,COCCN(C(=O)c1ccc(F)cc1F)c1c(N)n(Cc2ccccc2)c(=O)[nH]c1=O,104% (inactive)
6,O=c1ccn2nc3ccccc3c2[nH]1,96.1% (inactive)
7,Cc1ccccc1NC(=O)N/C(N)=N/c1nc(-c2cccc([N+](=O)[O-])c2)cs1,17.1% (inactive)
8,Nc1n[nH]c(-c2cc(Cl)ccc2O)c1-c1ccccc1,102% (inactive)
9,COC(=O)[C@H](CSC)N(C)C(=O)[C@@H]1CSSC[C@@H](NC(=O)c2nc3ccccc3cc2O)C(=O)NCC(=O)N1C,76.1% (inactive)
10,CC(=O)n1c(-c2ccc(Cl)cc2)nc2c(c1=O)C(c1ccc(Cl)cc1)c1sc3c(Cl)cccc3c1O2 (stereo not given),-52.4% (active)
11,Cc1c2c(c(C)c3c1oc1cc(O)ccc13)C(=O)N(CCN1CCCCC1)C2=O,61.3% (inactive)
12,CCCCCCCCCCCC(c1ccccc1)[N+](C)(C)C (stereo not given),3.96% (active)
13,COc1cc(N=Nc2ccc(N)cc2)c(OC)cc1N=Nc1ccccc1.[Cl][Zn][Cl],113% (inactive)
14,COC(=O)[C@]12CC[C@@H](C)[C@H](C)[C@@H]1C1=CC[C@@H]3[C@@]4(C)C(C=O)=C[C@@](C)(COS(C)(=O)=O)C4[C@H](O)C[C@@]3(C)[C@]1(C)CC2 (stereo not given in full),-85.2% (active)
15,COC(=O)[C@]12CC[C@@H](C)[C@H](C)[C@@H]1C1=CC[C@@H]3[C@@]4(C)C(C=O)=C[C@@](C)(COC(=O)/C=C/c5ccccc5)[C@@H]4[C@H](O)C[C@@]3(C)[C@]1(C)CC2,-22.9% (active)
16,COc1ccc(CN2C(=O)C(Cl)=C(Nc3cccc(C(F)(F)F)c3)C2=O)cc1,57.1% (inactive)
17,CC/C=C\C[C@H](O)C/C=C1/C(=O)C=C[C@@H]1C/C=C\CCCC(=O)OC,-54.7% (active)
18,O=C(Nc1cccc(Cl)c1)c1cc(N=Nc2ccc([N+](=O)[O-])cc2Cl)ccc1O,76.7% (inactive)
19,COc1cccc(C(=O)NCCNc2cc(-c3cn(-c4ccccc4)nc3-c3cccc(OC)c3)ccn2)c1,22.6% (inactive)
20,OC(COc1ccccc1Cl)COc1ccccc1Cl,92.5% (inactive)

row,Compound,growth
1,CN(C)CCC=C1c2ccccc2C(C)(C)c2ccccc21,30.5% (inactive)
2,O=c1ssc(Cl)c1-c1ccccc1,103% (inactive)
3,O=C(O)c1ccc2c(c1)CCC2,103% (inactive)
4,CCCCCS(=O)(=O)Nc1ccc(C(=O)O)cc1,97.2% (inactive)
5,N#C/C(=C\c1ccc2c(c1)OCO2)n1nnc2cc(F)c(F)cc21,30.3% (inactive)
6,COc1ccc(/C=N\NC(=O)c2cc(-c3ccc(Br)cc3)n(-c3ccc(S(N)(=O)=O)cc3)n2)cc1,36.7% (inactive)
7,Nc1nc(N)c2c(n1)NC(c1ccccc1)C1CCc3ccccc3C1=N2 (stereo not given),27.9% (inactive)
8,COc1ccc(C2CC(c3cccc(OC)c3)=NN2C(=O)c2cc(OC)c(OC)c(OC)c2)cc1 (stereo not given),14% (inactive)
9,COC(=O)c1c2c(c(C)[n+]([O-])c1C)C(=O)C(NCc1ccc(F)c(Cl)c1)=CC2=O,5% (active)
10,CC1O[C@@H](OC2[C@H](OC(=O)/C=C/c3ccc(O)c(O)c3)C(COC3O[C@H](C)C(O)C(O)[C@@H]3O)O[C@@H](OCCc3ccc(O)c(O)c3)[C@H]2O)[C@@H](O)C(O)[C@H]1O (stereo not given in full),100% (inactive)
11,COc1nc2c(c(=O)n1C)CN(c1ccccc1)C(=O)CN2C,62.3% [100 µM] (inactive)
12,Cc1cc(NCc2cc(Nc3ccnc4cc(Cl)ccc34)ccc2F)nc(N2CCSCC2)n1,-27.3% (active)
13,CCN1C(=O)N(CC)C2Nn3c(s/c(=C4\C(=O)N(C)c5ccccc54)c3=O)=NC21 (stereo not given),74.9% (inactive)
14,Cc1ccc(C(=O)COc2cccc(/C=C3\Oc4ccccc4C3=O)c2)cc1,114% (inactive)
15,COc1cc2c(cc1-c1c(C)noc1C)ncc1nc(C3CCC(F)(F)CC3)n(C3CCC(OC(F)F)CC3)c12 (stereo not given),31.6% (inactive)
16,NC(N)=NN=C(c1ccccc1)c1ccccc1,11.7% (inactive)
17,C[C@]12CC[C@@H]3c4cc(OC(F)F)c(O)cc4CC[C@H]3[C@@H]1CC[C@@H]2OS(N)(=O)=O,19.5% (inactive)
18,C=C(C)[C@@H]1CC[C@]2(C(=O)NC3CCCCC3)CC[C@]3(C)[C@H](CC[C@@H]4[C@@]5(C)CCCNC(C)(C)[C@@H]5CC[C@]43C)[C@@H]12,2.51% (active)
19,CCCCn1c(=O)c2c(nc(NCCc3ccc(O)c(O)c3)n2CCC)n(CCCC)c1=O,70.9% (inactive)
20,COc1cc2ncn3c(=O)c4c5c(sc4nc3c2cc1OC)CCCC5,91.8% (inactive)
